Rv3671c protease – Rv3671c serine protease inhibitors, primary screen, biochemical, fluorescence polarization, M. tuberculosis H37Rv; AID 2606, 2010; inhibition, % at 5.96 µM; hit rate 0.048% among 320,000; in the data active = inhibition above about 38%;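 also: extracellular domain of Rv3671c used as enzyme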
PfHsp40 rescue – rescue of yeast from PfHsp40 toxicity, primary screen, S. cerevisiae, ATP luminescence | hit rate 0.68% among 340,000 | S. cerevisiae expressing PfHsp40, growth rescue | growth rescue, % at 12.5 µM; in the data active = growth rescue above about 28%, passing the limit was not always enough;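 also: yeast W303a lacking pdr1 and pdr3 grown in galactose medium; growth measured after three days at 30 °C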
Mtb betalactam – beta-lactam sensitization of Mtb H37Rv, H37Rv. M. tuberculosis H37Rv growth with meropenem, percent inhibition. inhibition, % at 25 µM. hit rate 0.27% among 330,000. AID 434955, 2010; call rule not given here;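 also: growth measured after seven days incubation then overnight dye step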
Mtb UGM inh – M. tuberculosis UGM enzyme inhibitors, primary screen, biochemical, fluorescence polarization, single point; hit rate 0.06% among 320,000; inhibition, % at 10 µM; AID 504406, 2011; UDP-galactopyranose mutase (Mycobacterium tuberculosis (strain ATCC 25618 / H37Rv)), …; purified UGM, fluorescence polarization probe displacement; in the data active = inhibition above about 10%, passing the limit was not always enough
Target sequence (P9WIQ1 whole entry, looked up): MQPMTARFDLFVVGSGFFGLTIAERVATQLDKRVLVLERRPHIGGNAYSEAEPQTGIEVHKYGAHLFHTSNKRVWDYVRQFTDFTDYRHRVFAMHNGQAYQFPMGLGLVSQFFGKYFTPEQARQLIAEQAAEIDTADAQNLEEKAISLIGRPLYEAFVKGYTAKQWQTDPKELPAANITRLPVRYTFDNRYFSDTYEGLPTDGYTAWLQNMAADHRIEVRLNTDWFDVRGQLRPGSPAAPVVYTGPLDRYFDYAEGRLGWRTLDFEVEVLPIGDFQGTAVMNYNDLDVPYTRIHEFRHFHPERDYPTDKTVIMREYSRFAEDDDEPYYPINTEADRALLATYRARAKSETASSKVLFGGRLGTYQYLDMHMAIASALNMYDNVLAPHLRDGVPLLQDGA
Y pestis TopoI – Yersinia pestis topoisomerase I inhibitors, primary screen, biochemical, cleavage product accumulation, plate reader, single point | DNA topoisomerase I (Yersinia pestis CO92) | Y. pestis Topo-I cleavage product accumulation | activity, % at 10 µM | hit rate 0.064% among 360,000 | AID 504884, 2011; in the data active = activity above about 50%, passing the limit was not always enough
FadD28 binding – inhibitors of FadD28 bisubstrate probe binding, primary screen, biochemical, fluorescence polarization, single point; Mycobacterium tuberculosis FadD28 fatty-acid-AMP ligase; hit rate 0.22% among 360,000; inhibition, % at 12.5 µM; AID 588549, 2011; in the data active = inhibition above about 8.5%, passing the limit was not always enough
Each line names hits and unclear results; the compound was inactive in the other large screens; ! = a repeat was not active. A selection: hits, their analogues and other compounds. The true share with any hit is near 0.98%.

O=C(Nc1cccc(-c2nc3ccccc3s2)c1)c1cccs1	PfHsp40 rescue 403.4
CCOC1=C2[C@@H](CN(S(=O)(=O)c3ccc(C)cc3)[C@H]2c2cccc3ccccc23)[C@H]2C(=O)N(C)C(=O)[C@H]2C1	none (no result: Rv3671c protease, PfHsp40 rescue, Mtb betalactam, Mtb UGM inh, Y pestis TopoI)
COc1ccccc1-c1cc(NC(C)=O)c2ncc(-c3cccc(C(C)=O)c3)n2c1	none (no result: Rv3671c protease, PfHsp40 rescue, Mtb betalactam, Mtb UGM inh)
O=C(Oc1ccc(N(C(=O)c2ccncc2)S(=O)(=O)c2ccc(F)cc2)cc1)c1ccncc1	none
COC(=O)c1c(C)cc(O)c(C=O)c1O	none
O=C1c2ccccc2NC(c2ccc(-c3ccc(C(F)(F)F)cc3)o2)N1O (configuration not stated)	PfHsp40 rescue 279
Cn1ccsc1=NC(=O)c1ccc([N+](=O)[O-])o1	PfHsp40 rescue 248
O=C(Nc1sc(-c2ccccc2)cc1C(=O)O)c1ccccc1	FadD28 binding 19
COCCNC(=O)C1(C)CCCN(Cc2ccc3ccccc3c2Br)C1 (configuration not stated)	none (no result: Rv3671c protease, PfHsp40 rescue, Mtb betalactam, Mtb UGM inh)
O=C(Nc1cccc(-c2nc3ccccc3s2)c1)c1cc(=O)c2ccccc2o1	none
O=C1CC(=O)N(Cc2ccco2)C(=O)N1	none
CN1OC[C@@H]2CN(C(=O)CCc3ccccc3)[C@H](c3cccc(-c4ccccc4)c3)C[C@@H]21	none (no result: Rv3671c protease, Mtb betalactam, Mtb UGM inh)
COc1ccc(CN2C[C@@H](CO)O[C@@H](n3cnc4c(N5CCCC5)ncnc43)C2)cc1	none (no result: Rv3671c protease, PfHsp40 rescue, Mtb betalactam, Mtb UGM inh)
O=c1[nH]c(CN2CCN(S(=O)(=O)/C=C/c3ccccc3)CC2)nc2cc(Cl)ccc12	PfHsp40 rescue 97
CCN(CC)CCN1CNC(=S)NC1	none (no result: Rv3671c protease, PfHsp40 rescue, Mtb betalactam, Mtb UGM inh)
CCOC(=O)C1CCN(S(=O)(=O)c2ccc3[nH]c(=O)c(=O)[nH]c3c2)CC1	none
N#Cc1ccccc1NC(=O)C1CCCO1 (configuration not stated)	none (no result: Rv3671c protease, PfHsp40 rescue, Mtb betalactam, Mtb UGM inh)
COc1ccccc1CNn1c(-c2cccc(C)c2)nc2ccccc2c1=O	PfHsp40 rescue 42
Cc1ccc(NC(=O)c2ccc([N+](=O)[O-])o2)c(C)c1	none
CCN(CC)c1ccc(/C=C2/C(=O)c3ccc(C(=O)O)cc3C2=O)cc1	FadD28 binding 18.0
Cc1ccc(S(=O)(=O)N2CCCC(C(=O)N3CCN(c4ccccc4)CC3)C2)cc1 (configuration not stated)	PfHsp40 rescue 74
C=CCOc1ccc(/C=C/C(=O)OCC(=O)NCCCc2ccccc2)cc1	Y pestis TopoI 53 (no result: Mtb UGM inh)
Cc1ccc(CNc2ncnc3ccc(-c4ccoc4C)cc23)o1	none (no result: Rv3671c protease, PfHsp40 rescue, Mtb betalactam, Mtb UGM inh)
O=C(O)CCCc1ccc2c(c1)CCc1ccccc1-2	PfHsp40 rescue 185
COCCNc1nc(C)cc(-c2cc(C(=O)Nc3ccccc3)on2)n1	none
CC(C)(C)c1cc2nc(NCCOc3ccccc3)ccn2n1	none (no result: Rv3671c protease, PfHsp40 rescue, Mtb betalactam, Mtb UGM inh)
Cc1cccc(NC(=O)c2ccccc2O)c1C	PfHsp40 rescue 57
Cc1[nH]c2ccccc2c1N=Nc1ccccc1F	PfHsp40 rescue 170
Cn1c(C(=O)NCCN2CCOCC2)cc2c(=O)n3ccccc3nc21	none
CCCCNC(=O)c1nc(C2CCN(S(=O)(=O)c3c(F)cccc3F)CC2)oc1-c1cccc(C(F)(F)F)c1	none (no result: Rv3671c protease, PfHsp40 rescue, Mtb betalactam, Mtb UGM inh, Y pestis TopoI)
O=C(N/N=C/c1cc(Br)cc(Cl)c1O)c1ccc2c(c1)OCO2	PfHsp40 rescue 257
CC1(C(=O)Nc2ccccc2)Cc2c(-c3cccc(C(F)(F)F)c3)ccnc2O1 (configuration not stated)	none (no result: Rv3671c protease, PfHsp40 rescue, Mtb betalactam, Mtb UGM inh)
O=c1ccc2cc3c([nH]c4ccc(Br)cc43)oc-2c1O	PfHsp40 rescue 228, FadD28 binding 22
O=C(c1cc2c(s1)CCCC2)N1CCN(S(=O)(=O)c2ccccc2C(F)(F)F)CC1	Y pestis TopoI 58
COc1ccc(Cl)cc1NC(=O)C(OC)c1ccccc1 (configuration not stated)	none
COc1c(OC)c(O)c2c(=O)c(O)c(-c3ccccc3)oc2c1OC	none
CCc1nc2c(OCc3ccc(F)c(F)c3)cccn2c1N(C)C(=O)c1ccc(C)cc1	none (no result: Rv3671c protease, PfHsp40 rescue, Mtb betalactam, Mtb UGM inh)
Oc1ccc(N=Nc2ccccc2-c2nn[nH]n2)c(O)c1	FadD28 binding 22
Cc1cc(Br)cc(/C=N/NC(=O)c2ccc3c(c2)OCO3)c1O	none
O=C(Nc1ccc(NC(=O)c2cc([N+](=O)[O-])ccc2N2CCOCC2)cc1)c1cccs1	FadD28 binding 12
CCN(CC)c1ccc(C=C2C(=O)OC3(CCCCC3)OC2=O)cc1	none
CCOC(=O)C1=CCN(S(=O)(=O)c2ccc(C)cc2)C1c1cccc(Br)c1 (configuration not stated)	none (no result: Rv3671c protease, PfHsp40 rescue, Mtb betalactam, Mtb UGM inh, Y pestis TopoI)
Cc1cc2nc(-c3ccccc3Br)n(/C=C(\c3ccccc3)n3c(=O)[nH]c4ccccc43)c2cc1C	none (no result: Rv3671c protease, PfHsp40 rescue, Mtb betalactam, Mtb UGM inh, Y pestis TopoI)
Cc1ccc(C)c(/C=C/C(=O)c2ccccc(=O)c2O)c1	PfHsp40 rescue 224
O=c1ccc(N=Nc2ccccc2)ccc1O	PfHsp40 rescue 102.0
CC(C)(C)C(=O)C(Oc1ccc(Cl)cc1)n1cncn1 (configuration not stated)	PfHsp40 rescue 397 (no result: Rv3671c protease, Mtb betalactam, Mtb UGM inh)
NC(c1csc(Nc2nncc3ccccc23)n1)C1CCCCC1 (configuration not stated)	none (no result: Rv3671c protease, PfHsp40 rescue, Mtb betalactam, Mtb UGM inh)
COc1ccc(-n2c(O)c(/C=C3\C=Nc4ccc(Br)cc43)c(=O)[nH]c2=O)cc1	Mtb UGM inh 40.6
COC(=O)/C=C1\S/C(=N/NC(=O)c2ccccc2)NC1=O	none
Cn1c(SCC(=O)NNC(=O)c2ccccc2O)nnc1-c1ccccc1	PfHsp40 rescue 106
O=[N+]([O-])c1cccc(C=NNc2ccc3ccccc3n2)c1O	PfHsp40 rescue 240.9 (no result: Rv3671c protease, Mtb betalactam, Mtb UGM inh)
CCOc1ccc(NC(=O)Cn2sc3nc(C)cc(C)c3c2=O)cc1	PfHsp40 rescue 74, FadD28 binding inconclusive
Cc1ccc(NC(=O)c2cc(N3C(=O)CCC3=O)ccc2N2CCOCC2)cc1	none
c1ccc2c(-c3ccc4nncn4c3)cncc2c1	none (no result: Rv3671c protease, PfHsp40 rescue, Mtb betalactam, Mtb UGM inh)
C=CS(=O)(=O)c1sc(Cl)c(N2CCOCC2)c1[N+](=O)[O-]	PfHsp40 rescue 482 (no result: Rv3671c protease, Mtb betalactam, Mtb UGM inh)
CC(=O)c1ccccc1OC(=O)c1ccco1	none
C#Cc1cccc(Nc2nc(NC(C)C)nc3ccsc23)c1	none (no result: Rv3671c protease, PfHsp40 rescue, Mtb betalactam, Mtb UGM inh)
CO[C@@H]1[C@@H](OC(N)=O)[C@@H](O)[C@H](Oc2ccc3c(O)c(NC(=O)c4ccc(O)c(CC=C(C)C)c4)c(=O)oc3c2C)OC1(C)C	none (no result: Rv3671c protease, PfHsp40 rescue, Mtb betalactam, Mtb UGM inh)

Bioassay records as filed in PubChem BioAssay.
